Test in all cases: DAPPL (digital affinity profiling via proximity ligation, sequencing); 10 mM Tris-HCl pH 7.5, 50 mM NaCl, 1 mM DTT, 4% glycerol, room temperature, 30 min; GST-TFs on glutathione beads, 16-mer random dsDNA library, 0.1% formaldehyde crosslink after washing; high values mean tight binding
One experiment addresses HSF1 (Homo sapiens, UniProt Q00613 1-529). The note with it: protein: recombinant; tags: N-terminal GST; chain copies: 3; dsDNA, one strand shown. In outline:
(§1)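 Human transcription factors were made in yeast as GST fusions, captured on glutathione beads and barcoded with DNA. With a tag-only sample included, the pool was incubated with 200 nmole of a random double-stranded 16-mer DNA library in Tris/NaCl/DTT/glycerol buffer at room temperature for 30 min, then crosslinked with 0.1% formaldehyde after washing, ligated by proximity, amplified and sequenced. For binding signal, each hexamer's read frequency for a factor is divided by its frequency for the tag-only sample.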

Another experiment addresses T1, ELK4 (Homo sapiens, UniProt P28324-2 1-405).
T1 sequence: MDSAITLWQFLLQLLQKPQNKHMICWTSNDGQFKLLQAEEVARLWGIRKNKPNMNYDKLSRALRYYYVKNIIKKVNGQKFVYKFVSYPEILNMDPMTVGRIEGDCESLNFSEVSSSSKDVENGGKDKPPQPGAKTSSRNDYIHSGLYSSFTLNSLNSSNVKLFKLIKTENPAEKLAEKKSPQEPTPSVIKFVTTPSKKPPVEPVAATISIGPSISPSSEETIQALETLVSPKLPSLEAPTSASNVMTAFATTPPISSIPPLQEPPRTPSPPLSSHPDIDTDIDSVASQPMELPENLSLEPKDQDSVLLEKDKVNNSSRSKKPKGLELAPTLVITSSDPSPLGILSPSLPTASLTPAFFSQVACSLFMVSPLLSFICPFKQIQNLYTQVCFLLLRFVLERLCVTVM
As to conditions: protein: recombinant; tags: N-terminal GST; dsDNA, one strand shown. In a few lines: as §1

A further experiment deals with T2, ELF3 (Homo sapiens, UniProt P78545 1-371).
T2 sequence: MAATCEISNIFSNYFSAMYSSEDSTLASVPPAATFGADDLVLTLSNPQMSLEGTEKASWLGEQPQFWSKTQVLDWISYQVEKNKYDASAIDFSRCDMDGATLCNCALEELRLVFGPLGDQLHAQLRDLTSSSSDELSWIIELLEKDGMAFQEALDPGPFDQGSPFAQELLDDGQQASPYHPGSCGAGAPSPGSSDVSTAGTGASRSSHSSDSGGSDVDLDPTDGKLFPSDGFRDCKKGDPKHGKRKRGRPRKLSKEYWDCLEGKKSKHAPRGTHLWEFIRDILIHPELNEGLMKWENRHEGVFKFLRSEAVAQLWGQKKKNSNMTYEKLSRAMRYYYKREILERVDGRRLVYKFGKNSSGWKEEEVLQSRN
The note with it: protein: recombinant; tags: N-terminal GST; dsDNA, one strand shown. In a few lines: as §1

For another experiment, the target named is CRX (Homo sapiens, UniProt O43186 1-299). As to conditions: protein: recombinant; tags: N-terminal GST; dsDNA, one strand shown. In outline: as §1
A further experiment concerns the target T3, ETV7 (Homo sapiens, UniProt Q9Y603 1-341).
T3 sequence: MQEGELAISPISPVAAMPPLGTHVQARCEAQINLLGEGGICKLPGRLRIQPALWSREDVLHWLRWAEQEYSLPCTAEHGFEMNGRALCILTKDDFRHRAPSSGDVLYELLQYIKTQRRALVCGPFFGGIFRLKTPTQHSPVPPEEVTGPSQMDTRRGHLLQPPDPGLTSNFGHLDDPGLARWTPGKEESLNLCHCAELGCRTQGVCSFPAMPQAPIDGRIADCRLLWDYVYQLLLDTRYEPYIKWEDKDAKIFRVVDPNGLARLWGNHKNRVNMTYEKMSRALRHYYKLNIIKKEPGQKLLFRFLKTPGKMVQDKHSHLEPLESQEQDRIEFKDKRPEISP
As to conditions: protein: recombinant; tags: N-terminal GST; dsDNA, one strand shown. In a few lines:
as §1

A further experiment deals with T4, ERG (Homo sapiens, UniProt P11308 1-479).
T4 sequence: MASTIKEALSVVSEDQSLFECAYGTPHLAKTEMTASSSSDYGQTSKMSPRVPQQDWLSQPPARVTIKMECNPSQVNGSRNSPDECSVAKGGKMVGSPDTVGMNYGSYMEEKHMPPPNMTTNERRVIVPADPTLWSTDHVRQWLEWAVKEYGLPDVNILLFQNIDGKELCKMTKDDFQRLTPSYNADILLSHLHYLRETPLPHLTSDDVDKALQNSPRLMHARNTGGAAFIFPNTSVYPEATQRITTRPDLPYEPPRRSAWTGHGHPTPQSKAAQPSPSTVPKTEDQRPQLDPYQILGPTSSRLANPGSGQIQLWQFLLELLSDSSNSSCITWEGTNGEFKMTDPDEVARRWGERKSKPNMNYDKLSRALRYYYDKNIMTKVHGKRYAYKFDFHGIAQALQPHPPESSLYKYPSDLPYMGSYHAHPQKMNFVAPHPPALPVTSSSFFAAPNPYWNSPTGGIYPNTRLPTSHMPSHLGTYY
As to conditions: protein: recombinant; tags: N-terminal GST; dsDNA, one strand shown. In a few lines: as §1

The target of another experiment is ELF1 (Homo sapiens, UniProt P32519 1-619). As to conditions: protein: recombinant; tags: N-terminal GST; dsDNA, one strand shown. In outline: as §1
A further experiment deals with T5, EHF (Homo sapiens, UniProt Q9NZC4 1-300).
T5 sequence: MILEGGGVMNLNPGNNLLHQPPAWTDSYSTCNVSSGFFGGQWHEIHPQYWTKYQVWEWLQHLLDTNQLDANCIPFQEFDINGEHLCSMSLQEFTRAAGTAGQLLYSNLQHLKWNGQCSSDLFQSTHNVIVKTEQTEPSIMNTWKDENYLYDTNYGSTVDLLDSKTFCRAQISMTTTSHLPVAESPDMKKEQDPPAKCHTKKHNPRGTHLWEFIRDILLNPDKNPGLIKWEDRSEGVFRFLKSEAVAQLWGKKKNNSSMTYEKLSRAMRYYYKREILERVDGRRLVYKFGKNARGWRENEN
As to conditions: protein: recombinant; tags: N-terminal GST; dsDNA, one strand shown. In a few lines:
as §1

For the next experiment, the target named is T6, FEV (Homo sapiens, UniProt Q99581 1-238).
T6 sequence: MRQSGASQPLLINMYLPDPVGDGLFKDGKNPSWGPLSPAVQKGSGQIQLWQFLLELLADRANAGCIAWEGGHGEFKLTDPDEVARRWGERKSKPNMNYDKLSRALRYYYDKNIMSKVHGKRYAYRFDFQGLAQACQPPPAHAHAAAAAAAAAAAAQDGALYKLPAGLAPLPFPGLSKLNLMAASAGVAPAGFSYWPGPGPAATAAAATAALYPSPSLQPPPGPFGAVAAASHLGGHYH
As to conditions: protein: recombinant; tags: N-terminal GST; dsDNA, one strand shown. In outline:
as §1

A further experiment has as its target ELF4 (Homo sapiens, UniProt Q99607 1-663). The note with it: protein: recombinant; tags: N-terminal GST; dsDNA, one strand shown. In outline:
as §1

The next experiment has as its target T7, ETV2 (Homo sapiens, UniProt O00321 1-342).
T7 sequence: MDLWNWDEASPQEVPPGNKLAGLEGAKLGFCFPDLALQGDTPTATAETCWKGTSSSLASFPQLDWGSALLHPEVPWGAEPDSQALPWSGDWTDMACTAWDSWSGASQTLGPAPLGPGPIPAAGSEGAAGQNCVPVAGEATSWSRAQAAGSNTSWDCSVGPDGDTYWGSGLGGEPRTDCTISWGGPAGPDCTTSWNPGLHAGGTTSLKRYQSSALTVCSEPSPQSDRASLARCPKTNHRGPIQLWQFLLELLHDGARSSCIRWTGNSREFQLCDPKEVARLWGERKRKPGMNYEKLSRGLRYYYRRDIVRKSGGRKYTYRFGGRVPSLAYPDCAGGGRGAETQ
The note with it: protein: recombinant; tags: N-terminal GST; dsDNA, one strand shown. In a few lines: as §1

Another experiment concerns the target ETV1 (Homo sapiens, UniProt P50549 1-477). As to conditions: protein: recombinant; tags: N-terminal GST; dsDNA, one strand shown. In outline: as §1
The next experiment concerns the target T8, ETV3L (Homo sapiens, UniProt Q6ZN32 1-361).
T8 sequence: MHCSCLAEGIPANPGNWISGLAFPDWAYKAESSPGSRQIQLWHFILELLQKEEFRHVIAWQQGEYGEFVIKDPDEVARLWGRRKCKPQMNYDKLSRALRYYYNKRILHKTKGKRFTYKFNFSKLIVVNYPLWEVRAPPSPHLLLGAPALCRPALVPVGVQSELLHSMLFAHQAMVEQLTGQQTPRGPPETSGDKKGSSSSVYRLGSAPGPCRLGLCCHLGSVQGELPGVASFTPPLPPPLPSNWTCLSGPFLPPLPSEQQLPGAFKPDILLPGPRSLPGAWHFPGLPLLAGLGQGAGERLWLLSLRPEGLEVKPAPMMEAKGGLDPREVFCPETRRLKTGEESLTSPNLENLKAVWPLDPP
The note with it: protein: recombinant; tags: N-terminal GST; dsDNA, one strand shown. In a few lines:
as §1

Another experiment has as its target T9, ETS2 (Homo sapiens, UniProt P15036 1-469).
T9 sequence: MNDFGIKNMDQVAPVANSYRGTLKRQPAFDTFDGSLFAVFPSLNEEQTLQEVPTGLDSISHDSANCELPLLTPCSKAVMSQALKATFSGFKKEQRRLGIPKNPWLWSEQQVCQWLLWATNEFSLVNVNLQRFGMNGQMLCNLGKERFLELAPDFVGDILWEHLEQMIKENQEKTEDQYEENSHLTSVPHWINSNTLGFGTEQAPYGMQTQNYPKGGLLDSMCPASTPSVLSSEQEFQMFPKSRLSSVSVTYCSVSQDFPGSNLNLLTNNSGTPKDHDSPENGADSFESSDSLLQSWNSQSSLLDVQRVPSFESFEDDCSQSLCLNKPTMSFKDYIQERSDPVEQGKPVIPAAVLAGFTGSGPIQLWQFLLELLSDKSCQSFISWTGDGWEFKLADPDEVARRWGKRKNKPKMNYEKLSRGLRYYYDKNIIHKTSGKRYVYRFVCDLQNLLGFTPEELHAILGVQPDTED
The note with it: protein: recombinant; tags: N-terminal GST; dsDNA, one strand shown. In outline:
as §1

The target of the next experiment is T10, SPDEF (Homo sapiens, UniProt O95238 1-335).
T10 sequence: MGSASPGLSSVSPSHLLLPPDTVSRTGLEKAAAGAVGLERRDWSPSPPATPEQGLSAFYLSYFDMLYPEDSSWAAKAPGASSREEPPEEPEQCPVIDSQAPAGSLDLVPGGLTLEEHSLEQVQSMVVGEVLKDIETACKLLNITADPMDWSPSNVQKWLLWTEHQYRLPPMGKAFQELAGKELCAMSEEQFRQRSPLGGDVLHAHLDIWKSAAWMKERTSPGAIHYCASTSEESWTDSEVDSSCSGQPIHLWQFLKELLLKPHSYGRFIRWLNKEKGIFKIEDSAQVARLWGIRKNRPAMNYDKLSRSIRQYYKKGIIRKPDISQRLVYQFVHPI
The note with it: protein: recombinant; tags: N-terminal GST; dsDNA, one strand shown. In a few lines: as §1

Another experiment addresses T11, ETV3 (Homo sapiens, UniProt P41162-2 1-143).
T11 sequence: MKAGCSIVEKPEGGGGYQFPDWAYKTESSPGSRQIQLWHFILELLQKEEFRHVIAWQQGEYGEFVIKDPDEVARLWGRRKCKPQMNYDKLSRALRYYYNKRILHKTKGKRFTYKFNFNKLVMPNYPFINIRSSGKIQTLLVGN
As to conditions: protein: recombinant; tags: N-terminal GST; dsDNA, one strand shown. In outline: as §1

The next experiment concerns the target ETV6 (Homo sapiens, UniProt P41212 1-452). As to conditions: protein: recombinant; tags: N-terminal GST; dsDNA, one strand shown. In outline: as §1

HSF1, sequence (Q00613 whole entry, the tested form may be a part): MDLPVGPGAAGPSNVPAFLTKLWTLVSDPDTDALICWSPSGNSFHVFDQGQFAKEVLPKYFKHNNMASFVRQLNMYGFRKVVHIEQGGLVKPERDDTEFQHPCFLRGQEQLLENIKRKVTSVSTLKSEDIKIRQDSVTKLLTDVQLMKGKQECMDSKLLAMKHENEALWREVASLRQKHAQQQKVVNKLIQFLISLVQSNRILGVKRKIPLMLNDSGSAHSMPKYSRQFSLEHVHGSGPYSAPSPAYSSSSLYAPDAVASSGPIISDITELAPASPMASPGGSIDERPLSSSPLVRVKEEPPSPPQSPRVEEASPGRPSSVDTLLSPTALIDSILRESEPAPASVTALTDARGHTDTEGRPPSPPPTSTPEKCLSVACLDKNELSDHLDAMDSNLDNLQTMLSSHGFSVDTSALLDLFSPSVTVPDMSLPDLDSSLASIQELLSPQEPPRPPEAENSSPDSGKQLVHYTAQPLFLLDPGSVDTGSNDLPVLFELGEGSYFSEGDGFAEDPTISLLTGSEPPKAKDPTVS
CRX, sequence (O43186 whole entry): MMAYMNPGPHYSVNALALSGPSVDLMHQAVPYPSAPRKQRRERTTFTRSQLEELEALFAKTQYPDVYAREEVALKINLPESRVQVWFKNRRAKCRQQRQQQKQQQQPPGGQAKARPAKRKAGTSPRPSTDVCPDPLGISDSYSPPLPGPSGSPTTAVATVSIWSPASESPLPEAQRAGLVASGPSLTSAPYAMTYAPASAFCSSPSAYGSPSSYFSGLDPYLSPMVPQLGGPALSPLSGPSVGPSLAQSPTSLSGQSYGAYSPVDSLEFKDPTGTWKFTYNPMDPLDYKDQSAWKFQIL
ELF1, sequence (P32519 whole entry): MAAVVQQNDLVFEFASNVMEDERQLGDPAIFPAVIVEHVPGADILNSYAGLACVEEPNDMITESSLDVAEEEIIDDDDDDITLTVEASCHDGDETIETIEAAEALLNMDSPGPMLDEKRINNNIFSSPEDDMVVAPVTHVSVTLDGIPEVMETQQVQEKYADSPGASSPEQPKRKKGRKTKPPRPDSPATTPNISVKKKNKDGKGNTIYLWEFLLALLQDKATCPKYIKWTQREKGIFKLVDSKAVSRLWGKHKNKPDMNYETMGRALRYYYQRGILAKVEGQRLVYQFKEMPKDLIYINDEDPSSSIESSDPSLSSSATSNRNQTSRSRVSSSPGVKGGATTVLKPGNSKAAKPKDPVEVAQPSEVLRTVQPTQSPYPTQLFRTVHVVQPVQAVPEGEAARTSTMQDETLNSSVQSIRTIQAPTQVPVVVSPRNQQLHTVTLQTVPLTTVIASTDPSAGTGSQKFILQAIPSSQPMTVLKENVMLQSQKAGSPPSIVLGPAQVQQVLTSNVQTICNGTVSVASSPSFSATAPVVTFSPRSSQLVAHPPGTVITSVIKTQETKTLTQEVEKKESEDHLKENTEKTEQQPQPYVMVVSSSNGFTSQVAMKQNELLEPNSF
ELF4, sequence (Q99607 whole entry): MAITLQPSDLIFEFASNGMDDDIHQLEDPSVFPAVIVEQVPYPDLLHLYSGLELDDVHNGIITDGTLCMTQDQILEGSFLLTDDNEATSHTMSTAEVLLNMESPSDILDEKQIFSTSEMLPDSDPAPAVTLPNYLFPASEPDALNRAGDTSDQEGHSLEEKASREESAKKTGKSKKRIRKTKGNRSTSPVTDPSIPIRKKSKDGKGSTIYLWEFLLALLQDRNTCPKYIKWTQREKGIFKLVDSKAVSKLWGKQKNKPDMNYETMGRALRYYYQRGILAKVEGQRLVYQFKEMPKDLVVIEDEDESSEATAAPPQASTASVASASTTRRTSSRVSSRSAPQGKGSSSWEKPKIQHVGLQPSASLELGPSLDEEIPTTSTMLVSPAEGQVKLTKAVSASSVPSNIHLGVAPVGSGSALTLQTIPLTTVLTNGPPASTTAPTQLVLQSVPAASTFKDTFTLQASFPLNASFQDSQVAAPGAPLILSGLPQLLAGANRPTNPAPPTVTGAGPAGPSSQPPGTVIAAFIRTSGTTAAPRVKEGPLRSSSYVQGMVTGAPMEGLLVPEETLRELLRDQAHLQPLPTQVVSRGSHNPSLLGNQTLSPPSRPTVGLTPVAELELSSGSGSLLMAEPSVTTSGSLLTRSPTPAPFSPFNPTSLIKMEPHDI
ETV1, sequence (P50549 whole entry): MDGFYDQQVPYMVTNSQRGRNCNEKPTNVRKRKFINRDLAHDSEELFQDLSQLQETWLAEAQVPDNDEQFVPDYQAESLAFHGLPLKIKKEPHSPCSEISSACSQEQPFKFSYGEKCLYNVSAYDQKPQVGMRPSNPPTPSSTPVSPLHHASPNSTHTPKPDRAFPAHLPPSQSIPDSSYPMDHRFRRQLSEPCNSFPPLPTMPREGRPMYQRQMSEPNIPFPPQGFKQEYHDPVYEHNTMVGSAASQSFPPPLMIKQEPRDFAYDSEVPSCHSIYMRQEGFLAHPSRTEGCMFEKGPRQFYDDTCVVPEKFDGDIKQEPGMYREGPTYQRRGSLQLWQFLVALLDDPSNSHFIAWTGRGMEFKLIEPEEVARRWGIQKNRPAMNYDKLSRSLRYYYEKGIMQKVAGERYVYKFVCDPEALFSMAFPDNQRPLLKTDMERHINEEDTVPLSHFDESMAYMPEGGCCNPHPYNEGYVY
ETV6, sequence (P41212 whole entry): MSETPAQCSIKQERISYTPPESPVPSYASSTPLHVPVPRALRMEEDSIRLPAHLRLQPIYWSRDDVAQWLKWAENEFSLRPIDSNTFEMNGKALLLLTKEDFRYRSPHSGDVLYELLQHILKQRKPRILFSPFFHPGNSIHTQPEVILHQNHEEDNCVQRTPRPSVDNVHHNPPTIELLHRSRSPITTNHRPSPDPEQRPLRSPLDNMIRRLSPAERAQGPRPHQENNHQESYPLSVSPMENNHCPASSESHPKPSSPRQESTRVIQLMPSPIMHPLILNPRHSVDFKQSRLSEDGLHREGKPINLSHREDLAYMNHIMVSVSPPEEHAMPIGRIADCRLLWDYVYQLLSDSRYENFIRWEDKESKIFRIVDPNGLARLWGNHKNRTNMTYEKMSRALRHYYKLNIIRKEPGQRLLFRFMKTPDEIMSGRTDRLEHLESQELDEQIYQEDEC

Regarding AGAAGA, the binding signal with HSF1 was 1.68 fold enrichment (6-mer frequency, TF over GST control); with ELK4, 1.05 fold enrichment (6-mer frequency, TF over GST control); with ELF3, 1.03 fold enrichment (6-mer frequency, TF over GST control); with CRX, 1.14 fold enrichment (6-mer frequency, TF over GST control); in the experiment with ETV7, 1.01 fold enrichment (6-mer frequency, TF over GST control).

On to ATTAGT, for which the binding signal in the experiment with ERG was 1.01 fold enrichment (6-mer frequency, TF over GST control); in the experiment with ELF1 it was 1.03 fold enrichment (6-mer frequency, TF over GST control); with EHF, 1 fold enrichment (6-mer frequency, TF over GST control); in the experiment with FEV, 1.01 fold enrichment (6-mer frequency, TF over GST control); with HSF1, 1.69 fold enrichment (6-mer frequency, TF over GST control); in the experiment with ELF4, 1.06 fold enrichment (6-mer frequency, TF over GST control). The binding signal with ELK4 is 1.2 fold enrichment (6-mer frequency, TF over GST control); in the experiment with ETV2, 1.12 fold enrichment (6-mer frequency, TF over GST control); with CRX, 2.44 fold enrichment (6-mer frequency, TF over GST control); with ETV1, 1.03 fold enrichment (6-mer frequency, TF over GST control); with ETV3L, 1.03 fold enrichment (6-mer frequency, TF over GST control); with ETS2, 1.01 fold enrichment (6-mer frequency, TF over GST control). For the same sequence, the binding signal with SPDEF was 1.06 fold enrichment (6-mer frequency, TF over GST control); with ETV7 it was 1.08 fold enrichment (6-mer frequency, TF over GST control); with ETV3, 1.01 fold enrichment (6-mer frequency, TF over GST control); with ETV6 it was 1.01 fold enrichment (6-mer frequency, TF over GST control).

Source of the values: publication PMC7862700, “An all-to-all approach to the identification of sequence-specific readers for epigenetic DNA modifications on cytosine”.
